The list is not random: actives were taken first. Their share in the collection is about 19%.
DT40 TDP1 CPT: growth inhibition of DT40 Tdp1-/-;hTDP1 cells with camptothecin (screen for TDP1 inhibitors); chicken DT40 Tdp1-/-;hTDP1 cells + 20 nM CPT, ATP luminescence, 48 h; Potency, µM (series often up to 46.2 µM), usual class: inhibitors; 420,000 compounds, 12% hits; note: nearly all actives have a fitted effect of over 55% in size
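Chicken DT40 Tdp1-/- cells stably complemented with human TDP1 were seeded at 400 cells/well in medium containing 20 nM camptothecin, exposed to pin-transferred compounds, and grown at 37 °C for at least 48 hr. Viability was read as ATP luminescence.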
TDP1 cell noCPT: qHTS for Inhibitors of human tyrosyl-DNA phosphodiesterase 1 (TDP1): qHTS in cells in absence of CPT; DT40 Tdp1-/- hTDP1 cells, no CPT, ATP luminescence, 48 h; Potency, µM (highest dose often 46.2 µM), hits mostly inhibitors; 420,000 compounds, 15% hits; AID 686978, 2013; note: nearly all actives have a fitted effect of over 55% in size
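Chicken DT40 Tdp1-/- cells complemented with human TDP1, screened without camptothecin (DMSO vehicle only), 400 cells/well. Compounds pin-transferred, cells incubated at 37 °C for at least 48 hr. Growth read as ATP-dependent luminescence (CellTiter-Glo, 30 min at RT).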
uPA generation: cell surface uPA generation inhibition; 330,000 compounds, 0.31% hits; AID 540303; cell surface uPA generation assay, qHTS; Potency, µM (highest dose often 38.3 µM), actives largely listed as inhibitors; active = well fitted inhibition curve with a large enough effect; inconclusive = small, poorly fitted or top-dose-only effect; inactive = no such curve, though single readings can be large or run the other way; tested in mouse RAW 264.7 cells; note: nearly all actives have a fitted effect of over 55% in size
HT1080NT lethal: kills 2HG-producing HT-1080-NT fibrosarcoma cells | HT-1080-NT fibrosarcoma viability, CellTiter-Glo ATP luminescence, 48 h | Potency, µM (series often up to 46.1 µM), actives largely listed as cytotoxic | 360,000 compounds, 1.6% hits | AID 686970;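 note: NT is the 2HG producing partner of a matched IDH1 knockdown line; nearly all actives have a fitted effect of over 55% in size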
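Compounds were tested in concentration-response format on HT-1080-NT cells for 48 hours at 37 degrees C. Cell viability came from CellTiter-Glo luminescence; curves were classified by r2, response magnitude and activity.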
HT1080 IDH1KD tx: HT-1080 IDH1 knockdown cell toxicity (counter line) | Potency, µM (titrated, usually from 46.1 µM), most hits filed as cytotoxic | 360,000 compounds, 2% hits | HT-1080 IDH1 knockdown viability, ATP luminescence, 48 h | AID 686971
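IDH1KD HT-1080 cells, 750/well, RPMI + 5% FBS; compound pinned after 2 h settling; 48 h, 37 °C; CellTiter-Glo luminescence; % activity normalised to DMSO and no-cell wells; curves fitted, classed by r2 and efficacy.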
IL1B secr inh: inflammasome signaling inhibition, IL-1 beta readout; THP-1 LPS/ATP IL-1B secretion, AlphaLISA, 16 h; stronger effect = lower value; activity change, % at 57.5 µM; 360,000 compounds, 4.7% hits; AID 743279; in the data active = activity change below about -50%; inconclusive = mostly about -30% to -49%
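THP-1 cells pretreated 1 hr with compounds (up to 57.5 uM final), then stimulated with LPS (250 ng/mL final) plus ATP (1.25 mM final); secreted IL-1B measured by AlphaLISA after 16 hr, decreased signal indicating inhibition.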
Hits are given with their value; . = inactive; ? = inconclusive; / = no result given; [ ] = another dose, or the depositor's remark. Unless noted, calls come from the whole dose curve; as a rule, active = well fitted curve in the direction sought with a large enough effect; inconclusive = small, poorly fitted or top-dose-only effect, or another doubt; inactive = no such curve, though single readings can be large; an effect the other way counts as inactive or inconclusive.

SMILES	DT40 TDP1 CPT	TDP1 cell noCPT	uPA generation	HT1080NT lethal	HT1080 IDH1KD tx	IL1B secr inh
COc1cc(OC)c(NC(=O)CSc2cc(=O)n(C)c3ccc(Cl)cc23)cc1Cl	.	?	/	/	/	/
O=C(NC1CCCC1)C(c1ccccc1)N(Cc1ccc2c(c1)OCO2)C(=O)Cc1cccs1 (configuration not stated)	?	?	.	.	.	.
Cc1ccccc1CS(=O)(=O)c1cn(CC(=O)N2CCC(C)CC2)c2ccccc12	.	13µM	.	.	.	.
CC1CCN(c2c(NCC3CCC(C(=O)N4CCc5ccccc5C4)CC3)c(=O)c2=O)CC1 (configuration not stated)	?	?	.	.	.	.
Cc1nn(CC(=O)Nc2cc(F)ccc2F)c(=O)c2cccn12	.	.	/	/	/	/
Cc1ccc(C)c(N2CCN(C(=O)CCS(=O)(=O)c3ccc4c(c3)NC(=O)C(C)S4)CC2)c1 (configuration not stated)	23µM	15µM	.	.	.	.
COc1ccccc1N1CCN(c2ncnc3sc(C(=O)NCC4CCCO4)c(C)c23)CC1 (configuration not stated)	?	13µM	.	.	.	.
Cc1ccc(NC(=O)c2ccc3c(c2)OCO3)cc1S(=O)(=O)N1CCOCC1	?	?	.	.	.	.
CC(C)[C@H](NC(=O)N1CC(=O)Nc2ccccc21)C(=O)N[C@H](Cc1ccccc1)C(=O)O	.	.	.	.	.	.
N#Cc1c(N)n(CCOC(=O)c2cccc([N+](=O)[O-])c2)c2nc3ccccc3nc12	.	10µM	.	.	.	.
CN(c1ccc(F)cc1)S(=O)(=O)N1CCCC(C(=O)NCCc2ccccc2)C1 (configuration not stated)	21µM	?	/	/	/	/
CCOc1ccc(-c2nc(C#N)c(N3CCCCCC3)o2)cc1	21µM	?	.	.	.	-61
Cc1c(Cl)cccc1NC(=O)C(C)n1nc(C)c2c(C)n(-c3ccccc3)nc2c1=O (configuration not stated)	.	.	/	/	/	/
CCN(CC)C(=O)Cn1cc([N+](=O)[O-])cc1[N+](=O)[O-]	.	.	.	.	.	.
CC1CCN(Cc2c(O)ccc3c(=O)c(-c4cccc(Cl)c4)c(C(F)(F)F)oc23)CC1	.	.	/	/	/	/
CC(C)c1ccc(-c2noc(C3CCCN(C(=O)c4ccc(F)cc4F)C3)n2)cc1 (configuration not stated)	?	21µM	/	.[9.24 µM]	?	?
Cc1onc(-c2ccccc2Cl)c1C(=O)OCC(=O)Nc1cccc(S(=O)(=O)N(C)C)c1	?	16µM	.	?	.	.
CCCN1C(=O)c2ccccc2NC1c1ccc(OC)c(COc2ccc([N+](=O)[O-])cc2)c1 (configuration not stated)	10µM	10µM	/	/	/	/
COC(=O)C1CCN(Cc2ccc3c(c2)CN(C(=O)c2cc(-c4ccc(C)o4)[nH]n2)CCO3)CC1	0.082µM	?	/	/	/	/
Cc1ccc(NC(=O)CN(C)C(=O)c2cccc(S(=O)(=O)NCc3ccco3)c2)cc1	.	.	.	.	.	.
Cc1ccc(N(CC(=O)NC(C)c2ccccc2)S(=O)(=O)c2c(C)noc2C)cc1 (configuration not stated)	?	16.4µM	.	.	.	.
CSc1ccccc1C(=O)C1CCCN(C(=O)c2ccc(N3CCOCC3)cc2)C1 (configuration not stated)	?	?	.	.	.	.
CC1CCN(C2=C(NS(=O)(=O)c3ccc(Cl)cc3)C(=O)c3ccccc3C2=O)CC1	.	.	.	.	.	.
COC(=O)C1=CN(c2cc(C)cc(C)c2)C=C(C(=O)OC)C1c1cccc(F)c1	18µM	13µM	.	.	.	?
COc1cc(F)ccc1CN1CCC(C(=O)Nc2ccc(Oc3ccccc3)nc2)CC1	?	16.4µM	.	?	20.6µM	-81.4
SMILES	DT40 TDP1 CPT	TDP1 cell noCPT	uPA generation	HT1080NT lethal	HT1080 IDH1KD tx	IL1B secr inh
O=C(COC(=O)c1ccc(S(=O)(=O)C(F)F)cc1)Nc1cccnc1Cl	.	.	.	.	.	.
N#C/C(=C\c1ccncc1)c1nc2ccccc2[nH]1	?	?	.	.	.	-64
COc1cc(-c2cc(C)c3c(OC)ccc(OC)c3n2)cc2c1OCCN(C(=O)CCn1ccc(C)n1)C2	.[9.04 µM]	?	/	/	/	/
CCN(CC(=O)Nc1cc(Cl)ccc1C)CC(=O)NC1CC1	.	.	/	.	.	.
CCOC(=O)c1[nH]c2ccc(Cl)cc2c1NC(=O)/C=C/c1ccc2c(c1)OCO2	?	?	.	.	.	.
Cc1ccc(C)c(OCc2cc(C(=O)N3CCN(c4ccccc4)CC3)no2)c1	?	.	.	.	.	.
O=C(Nc1ccc(SC(F)F)cc1)c1ccc2c(=O)n3c(nc2c1)CCC3	?	?	?	3.3µM	.	.
COc1ccc(C)cc1S(=O)(=O)N1CCN(C(=O)c2ncoc2-c2ccc(C)cc2)CC1	.	.	.	.	.	-53
COC1=Nc2ccccc2/C=C\c2ccccc21	.	.	/	.	.	.
CN(C)S(=O)(=O)c1cccc(NC(=O)/C=C/c2ccc(S(=O)(=O)N3CCOCC3)cc2)c1	15µM	18µM	?	.	.	.
Cc1cc(C)c2nc(SCC(=O)NCCC3=CCCCC3)cc(C)c2c1	?	21µM	.	.	.	.
O=C([O-])c1ccccc1-[n+]1c(-c2ccccc2)cc(-c2ccccc2)cc1-c1ccccc1	4.6µM	5.8µM	.	.	.	.
CC(C)OC(=O)CSc1nnc2c(n1)[nH]c1ccc(F)cc12	.	.	.	.	.	.
O=C(Cn1c2ccccc2c(=O)c2ccccc21)Nc1cccc(F)c1	16µM	?	.	.	.	.
CCOc1cc(CNCC(C)C)cc(Cl)c1OCc1ccccc1	?	21µM	.	.	.	-52
CCOc1cc(/C=C(\C#N)C(=O)Nc2cccc(C(=O)O)c2)ccc1OCc1ccc(Br)cc1	?	29µM	.	.	.	.

High-throughput results deposited in PubChem by National Center for Advancing Translational Sciences (NCATS).
